# According to PubChem BioAssay:
# Active and inactive are the calls of the source.
# Assays:
# [1] = E. coli DRC41 culture turbidity changes, primary screen, E. coli filamentation inducer project, strain DRC41, OD650, 48 h (AID 1152);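 also: E. coli MC1000 strain DRC41 lacking acrAB efflux pump and sulA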; conditions: E. coli DRC41 (acrAB sulA), higher = more signal, called active from +8 up or from −8 down
# [2] = small-molecule binders of probe aLefty1, primary screen, biochemical, small-molecule microarray, 635/667 nm fluorescence (AID 1153); conditions: higher = more signal;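 also: score merges spot fluorescence with signal-to-noise ratio from the scanned slide images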
# [3] = PSAC antagonists in infected red cells, primary screen, cell-based, P. falciparum Indochina, OD700, 1 h (AID 1154); conditions: P. falciparum Indochina infected RBC osmotic lysis, higher = more signal, called active from +8 up or from −8 down
# [4] = PSAC antagonists in infected red cells, primary screen, cell-based, P. falciparum Indochina, OD700, 2 h (AID 1155);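 also: lysis reports solute entry through the parasite surface anion channel PSAC; channel blockers reduce lysis of infected cells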; conditions: P. falciparum Indochina infected erythrocytes, osmotic lysis OD700; higher = more signal, called active from +8 up or from −8 down
# [5] = osmotic lysis modulators in infected erythrocytes, primary screen, PSAC antagonist project, cell-based, P. falciparum Indochina, OD700, 3 h (AID 1156); conditions: higher = more signal, called active from +8 up or from −8 down
# [6] = PSAC antagonists in infected red cells, primary screen, cell-based, P. falciparum Indochina, OD700, 18 h (AID 1157); conditions: P. falciparum Indochina infected erythrocytes, osmotic lysis OD700, 18 h; higher = more signal, called active from +8 up or from −8 down
# [7] = modulators of S6 phosphorylation in cells, primary screen, cell-based, A549, cytoblot, luminescence, serum-stimulated (AID 1158); conditions: A549 phospho-S6 cytoblot, 5 h, higher = more signal;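 also: serum-stimulated A549 lung adenocarcinoma cells; signal is phosphorylated S6 detected by cytoblot immunostaining with HRP secondary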
# [8] = target: NADPH oxidase 2 (Homo sapiens) (UniProt P04839); test: NOX2-dependent H2O2 signal modulators, primary screen, NOX inhibitor project, cell-based, HEK293-NOX2, PMA-stimulated, Amplex Red fluorescence (AID 1159); conditions: 45 min, higher = more signal, called active from +8 up or from −8 down; also: test concentration not given here
# NADPH oxidase 2 (Homo sapiens), sequence (P04839 whole entry, looked up): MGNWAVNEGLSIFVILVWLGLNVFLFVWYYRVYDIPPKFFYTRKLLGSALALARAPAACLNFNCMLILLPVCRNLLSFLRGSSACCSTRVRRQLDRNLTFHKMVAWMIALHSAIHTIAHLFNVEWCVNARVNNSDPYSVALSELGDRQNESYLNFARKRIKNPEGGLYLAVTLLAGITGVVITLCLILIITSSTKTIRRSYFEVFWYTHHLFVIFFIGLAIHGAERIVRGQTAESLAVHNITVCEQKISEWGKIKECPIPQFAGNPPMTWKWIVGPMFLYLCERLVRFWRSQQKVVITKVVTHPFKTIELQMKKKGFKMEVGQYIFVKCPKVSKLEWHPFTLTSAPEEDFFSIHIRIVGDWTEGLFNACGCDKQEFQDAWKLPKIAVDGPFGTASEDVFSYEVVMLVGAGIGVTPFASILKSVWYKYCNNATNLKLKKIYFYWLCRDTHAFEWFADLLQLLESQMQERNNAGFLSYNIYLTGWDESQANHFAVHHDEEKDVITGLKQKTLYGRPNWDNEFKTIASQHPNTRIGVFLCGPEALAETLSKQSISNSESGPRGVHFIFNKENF
# [9] = target: NADPH oxidase 4 (Homo sapiens) (UniProt Q9NPH5); test: NOX4-dependent H2O2 signal modulators, primary screen, NOX inhibitor project, cell-based, HEK293-NOX4, tetracycline-induced, Amplex Red fluorescence (AID 1160); conditions: 45 min, higher = more signal, called active from +8 up or from −8 down
# NADPH oxidase 4 (Homo sapiens), sequence (Q9NPH5 whole entry, looked up): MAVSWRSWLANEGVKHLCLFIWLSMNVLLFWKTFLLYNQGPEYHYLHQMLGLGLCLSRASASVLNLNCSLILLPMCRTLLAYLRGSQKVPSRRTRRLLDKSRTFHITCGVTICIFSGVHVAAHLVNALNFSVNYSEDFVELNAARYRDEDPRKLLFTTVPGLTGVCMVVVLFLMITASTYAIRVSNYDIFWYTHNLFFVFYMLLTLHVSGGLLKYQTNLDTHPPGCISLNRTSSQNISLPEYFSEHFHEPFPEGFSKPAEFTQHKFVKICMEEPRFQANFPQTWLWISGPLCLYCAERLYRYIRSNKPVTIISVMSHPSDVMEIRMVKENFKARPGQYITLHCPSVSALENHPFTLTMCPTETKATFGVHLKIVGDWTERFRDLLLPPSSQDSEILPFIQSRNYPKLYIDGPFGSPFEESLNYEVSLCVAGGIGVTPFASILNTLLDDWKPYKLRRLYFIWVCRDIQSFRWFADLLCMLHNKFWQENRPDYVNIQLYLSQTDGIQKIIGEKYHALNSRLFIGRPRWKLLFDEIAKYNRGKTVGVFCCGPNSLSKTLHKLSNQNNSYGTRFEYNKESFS
# [10] = target: NADPH oxidase 5 (Homo sapiens) (UniProt Q96PH1); test: NOX5-dependent H2O2 signal modulators, primary screen, NOX inhibitor project, cell-based, HEK293-NOX5, Amplex Red fluorescence (AID 1161); conditions: HEK293-NOX5, ionomycin, 45 min, higher = more signal
# NADPH oxidase 5 (Homo sapiens), sequence (Q96PH1 whole entry, looked up): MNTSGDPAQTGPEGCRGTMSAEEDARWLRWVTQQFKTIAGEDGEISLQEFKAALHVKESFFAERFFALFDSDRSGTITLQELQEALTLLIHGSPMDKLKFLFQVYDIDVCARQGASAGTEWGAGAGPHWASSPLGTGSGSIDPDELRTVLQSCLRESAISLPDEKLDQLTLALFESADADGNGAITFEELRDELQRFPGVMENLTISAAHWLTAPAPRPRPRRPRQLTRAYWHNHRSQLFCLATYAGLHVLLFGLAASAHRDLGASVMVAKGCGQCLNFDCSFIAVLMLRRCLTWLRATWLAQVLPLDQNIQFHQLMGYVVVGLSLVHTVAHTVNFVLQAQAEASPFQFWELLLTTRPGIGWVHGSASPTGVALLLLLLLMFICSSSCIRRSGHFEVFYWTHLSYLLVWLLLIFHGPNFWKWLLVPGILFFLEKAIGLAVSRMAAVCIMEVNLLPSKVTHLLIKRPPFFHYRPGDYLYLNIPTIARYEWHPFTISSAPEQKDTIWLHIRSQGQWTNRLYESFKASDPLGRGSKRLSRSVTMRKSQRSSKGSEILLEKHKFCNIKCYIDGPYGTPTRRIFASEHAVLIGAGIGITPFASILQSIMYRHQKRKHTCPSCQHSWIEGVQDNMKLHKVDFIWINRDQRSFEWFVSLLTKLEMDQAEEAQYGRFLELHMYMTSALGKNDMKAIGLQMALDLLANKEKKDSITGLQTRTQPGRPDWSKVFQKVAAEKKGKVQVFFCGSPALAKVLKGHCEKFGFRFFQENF
Structure (SMILES),z-score [1],composite z-score [2],z-score [3],z-score [4],z-score [5],z-score [6],z-score [7],z-score [8],z-score [9],z-score [10]
CCCCC(O)C1C=CC2C(=O)N(c3ccccc3)C(=O)C2N1Nc1ccccc1 (stereo not given),-0.274 (inactive),0.139,4.52 (inactive),0.786 (inactive),-0.196 (inactive),1.17 (inactive),-0.439,-1.17 (inactive),-2.93 (inactive),-2.06
COC(=O)C(CC#Cc1ccc2c(c1)[C@]1(C(=O)N2)[C@H](C(=O)NC[C@H](O)c2ccccc2)[C@H]2C(=O)O[C@H](c3ccccc3)[C@H](c3ccccc3)N2[C@@H]1c1ccccc1OCCO)C(=O)OC,1.52 (inactive),-0.0559,4.2 (inactive),0.574 (inactive),0.725 (inactive),-0.124 (inactive),1.46,0.504 (inactive),-0.421 (inactive),-2.45
CN(C)c1ccc(C(O)C2C=CC3C(=O)N(Cc4ccccc4)C(=O)C3N2n2cnnc2)cc1 (stereo not given),1.3 (inactive),-0.115,0.0651 (inactive),-0.318 (inactive),0.747 (inactive),-0.553 (inactive),1.02,0.683 (inactive),-0.524 (inactive),0.36
C=C(/C(=C/C[C@@H](OC(C)=O)c1cccc(OCCO)c1)c1cnc2ccccc2c1)C(C)C,0.509 (inactive),0.0582,12.5 (active),2.52 (inactive),1.24 (inactive),0.895 (inactive),0.328,-1.71 (inactive),-0.885 (inactive),-1.73
COc1ccc([Si](C)(C)[C@H]2[C@H](CC(=O)N3Cc4ccccc4C[C@H]3CO)O[C@@]3(C(=O)N(C)c4c(Br)cc(C)cc43)[C@@H]2C)cc1,-1.05 (inactive),0.297,9.31 (active),2.16 (inactive),1.31 (inactive),1.68 (inactive),0.0914,0.0544 (inactive),0.794 (inactive),0.136
CO[C@H]1O[C@H](CO)[C@@H](OC(=O)Nc2ccc3c(c2)OCO3)[C@H](OC(=O)Nc2ccccc2-c2ccccc2)[C@H]1OC(=O)Nc1ccccc1-c1ccccc1,-0.133 (inactive),-0.0536,2.14 (inactive),0.825 (inactive),-0.124 (inactive),1.21 (inactive),-0.311,-4.55 (inactive),-0.707 (inactive),-0.848
CC(C)(C)N1CC=CC23O[C@@H]4C=CCCOC(=O)C4[C@H]2C(=O)N(CCCCCCO)[C@@H]3C1=O (stereo not given in full),0.0094 (inactive),0.365,0.683 (inactive),0.181 (inactive),0.639 (inactive),0.233 (inactive),1.78,0.882 (inactive),-0.0325 (inactive),2.08
C=CCOC(=O)[C@@H]1[C@H]2C(=O)O[C@H](c3ccccc3)[C@H](c3ccccc3)N2[C@H](c2ccc(OCCOC(=O)[C@H]3C[C@H]4C(=O)N5CCC[C@H]5C(=O)N4[C@H]3c3cccc(OCCO)c3)cc2)[C@@]12C(=O)Nc1ccc(I)cc12,-0.565 (inactive),-0.101,1.72 (inactive),1.39 (inactive),-0.341 (inactive),0.84 (inactive),-0.101,0.929 (inactive),0.788 (inactive),0.32
CCCC#C[Si](O[C@H](CC)c1cn(Cc2ccccc2)nn1)(C(C)C)C(C)C,0.991 (inactive),0.687,0.708 (inactive),0.3 (inactive),-0.929 (inactive),0.358 (inactive),0.113,0.442 (inactive),-0.11 (inactive),0.521
N#Cc1ccc(C(O)C2C=CC3C(=O)NC(=O)C3N2Nc2ccc(Cl)cc2Cl)cc1 (stereo not given),-1.18 (inactive),0.243,13.7 (active),2.42 (inactive),2.15 (inactive),1.39 (inactive),-1.29,-1.23 (inactive),-5.23 (inactive),-2.75
O=C1O[C@H](Cc2ccccc2)[C@@H]2[C@H]3C=CCCC=C3CN2[C@H]1Cc1ccc(O)cc1,0.676 (inactive),0.0811,3.72 (inactive),0.0962 (inactive),0.0059 (inactive),0.157 (inactive),-0.253,-2.69 (inactive),-1.58 (inactive),-1.3
C=CCN1C(=O)[C@@]2(O[C@@H](CCn3cc([C@H](O)c4ccccc4)nn3)[C@H]([Si](C)(C)c3ccc(OC)cc3)[C@H]2C)c2cc(N3C(=O)c4cccc5cccc3c45)ccc21,-0.851 (inactive),-0.101,4.77 (inactive),1.81 (inactive),0.519 (inactive),1.31 (inactive),0.075,0.962 (inactive),1.57 (inactive),2.52
CCOc1cc(C(O)C2C=CC3C(=O)N(c4ccccc4)C(=O)C3N2Nc2ccccc2F)ccc1O (stereo not given),-0.469 (inactive),0.875,6.56 (inactive),1.27 (inactive),-0.0788 (inactive),0.926 (inactive),-0.824,-2.32 (inactive),-4.37 (inactive),-4.13
C=C(CCCC)/C(=C/C[C@H](OC(C)=O)c1cccc(OCCO)c1)c1cnc2ccccc2c1,0.186 (inactive),-0.193,23.7 (active),6.09 (inactive),1.94 (inactive),1.34 (inactive),-0.33,-0.532 (inactive),-0.294 (inactive),-1.76
Cc1ccc(S[C@]2(C(=O)NCc3ccccc3)CC(=O)N(Cc3ccccc3C(F)(F)F)[C@@H]2c2ccc(CO)cc2)cc1,0.995 (inactive),-0.012,0.485 (inactive),-0.797 (inactive),-1.37 (inactive),-0.802 (inactive),1.24,-1.69 (inactive),0.0366 (inactive),-0.3
CN1C(=O)C2C(C1=O)C1C=C(CCCO)C2C(C2CC2)N1Cc1cccc(OC(F)(F)F)c1 (stereo not given),-0.771 (inactive),-0.295,1.34 (inactive),0.505 (inactive),0.627 (inactive),0.402 (inactive),-0.546,0.561 (inactive),0.568 (inactive),1.2
C=CC[C@@]1(C(=O)N(C)C)N=C(c2ccc(OCCCO)cc2)O[C@@H]1c1ccccc1CN=[N+]=[N-],1.34 (inactive),0.0513,23.1 (active),6.73 (inactive),1.93 (inactive),1.26 (inactive),-0.354,1.85 (inactive),0.736 (inactive),-1.42
COC(=O)[C@@]1(Cc2ccc(F)cc2)[C@H]2c3cc(C(=O)N4CCCC4)n(CCc4ccccn4)c3C[C@H]2CN1C(=O)c1ccccc1,-1.04 (inactive),0.413,1.8 (inactive),0.408 (inactive),0.394 (inactive),0.446 (inactive),-0.697,0.557 (inactive),-0.279 (inactive),-0.188
CCCCC(=C=CC[C@H](O)c1ccc(CO)o1)CCO,-0.258 (inactive),-0.0445,2 (inactive),0.278 (inactive),0.517 (inactive),0.134 (inactive),-0.189,0.802 (inactive),-0.0669 (inactive),-0.395
CC(C)=CCCC=C(C)C(O)C1C=CC2C(=O)N(c3ccccc3)C(=O)C2N1Nc1ccc(C#N)cc1 (stereo not given),-0.817 (inactive),0.304,15.5 (active),1.88 (inactive),0.918 (inactive),-1.08 (inactive),0.0382,-1.88 (inactive),-1.6 (inactive),-0.882
COC(=O)C1(Cc2ccccc2)C=C2C(=C(C)C(=O)C2C)CN1 (stereo not given),-0.492 (inactive),0.695,0.756 (inactive),-0.425 (inactive),-0.662 (inactive),-1.2 (inactive),2.47,0.436 (inactive),-0.568 (inactive),-4
C=C(COC)C(=O)CC[C@@H](OC(C)=O)c1ccccc1OCCO,0.929 (inactive),-0.152,1.73 (inactive),-0.91 (inactive),-0.0421 (inactive),-1.95 (inactive),0.846,-1.51 (inactive),0.146 (inactive),-1.38
COc1cc(C(O)C2C=CC3C(=O)N(c4ccccc4)C(=O)C3N2Nc2ccccc2)cc(OC)c1OC (stereo not given),-0.915 (inactive),0.501,26.2 (active),12.1 (active),1.18 (inactive),1.73 (inactive),-0.817,-1.61 (inactive),-3.49 (inactive),-3.2
COc1ccccc1CN1C(=O)c2ccccc2[C@](Cc2ccccc2I)(C(=O)NCC(C)C)[C@@H]1c1ccc(CO)cc1,2.48 (inactive),0.19,4.68 (inactive),1.44 (inactive),2.61 (inactive),0.745 (inactive),0.276,-0.943 (inactive),0.928 (inactive),-0.234
CN(C)CCCNC(=O)[C@@]1(Cc2ccccc2I)c2ccccc2C(=O)N(C2CCCCC2)[C@H]1c1ccc(CO)cc1,-2.04 (inactive),0.482,2.37 (inactive),-0.0009 (inactive),-2.34 (inactive),-0.456 (inactive),-2.25,-9.9 (active),-4.06 (inactive),-3.65
COCCOC(=O)N1C(=O)[C@@]2(c3cc(C#CCC(C(=O)OC)C(=O)OC)ccc31)[C@H](C(=O)Nc1nc3ccccc3s1)[C@H]1C(=O)O[C@H](c3ccccc3)[C@H](c3ccccc3)N1[C@@H]2c1ccc(O)cc1,0.0976 (inactive),0.786,1.3 (inactive),0.575 (inactive),-0.0813 (inactive),0.751 (inactive),-0.0525,1.59 (inactive),-1.11 (inactive),0.755
